# An excerpt weighted towards active compounds, which were near 1.2% of everything screened.
# GRK2 aptamer HTS – compounds blocking aptamer binding on GRK2 – biochemical, human GRK2, bead flow cytometry, HTS, primary screen. 330,000 tested, 0.59% active. Beta-adrenergic receptor kinase 1 (Homo sapiens), P25098. FAM-aptamer displacement from GRK2. AID 488847, 2010. inhibition of aptamer binding, % at 10 µM;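 active = inhibition of aptamer binding above 40%, roughly 3 SD of noise, on plates passing a quality check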;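 also: median bead fluorescence of bound FAM aptamer so fluorescent compounds give negative values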
# Target sequence (P25098 whole entry, looked up): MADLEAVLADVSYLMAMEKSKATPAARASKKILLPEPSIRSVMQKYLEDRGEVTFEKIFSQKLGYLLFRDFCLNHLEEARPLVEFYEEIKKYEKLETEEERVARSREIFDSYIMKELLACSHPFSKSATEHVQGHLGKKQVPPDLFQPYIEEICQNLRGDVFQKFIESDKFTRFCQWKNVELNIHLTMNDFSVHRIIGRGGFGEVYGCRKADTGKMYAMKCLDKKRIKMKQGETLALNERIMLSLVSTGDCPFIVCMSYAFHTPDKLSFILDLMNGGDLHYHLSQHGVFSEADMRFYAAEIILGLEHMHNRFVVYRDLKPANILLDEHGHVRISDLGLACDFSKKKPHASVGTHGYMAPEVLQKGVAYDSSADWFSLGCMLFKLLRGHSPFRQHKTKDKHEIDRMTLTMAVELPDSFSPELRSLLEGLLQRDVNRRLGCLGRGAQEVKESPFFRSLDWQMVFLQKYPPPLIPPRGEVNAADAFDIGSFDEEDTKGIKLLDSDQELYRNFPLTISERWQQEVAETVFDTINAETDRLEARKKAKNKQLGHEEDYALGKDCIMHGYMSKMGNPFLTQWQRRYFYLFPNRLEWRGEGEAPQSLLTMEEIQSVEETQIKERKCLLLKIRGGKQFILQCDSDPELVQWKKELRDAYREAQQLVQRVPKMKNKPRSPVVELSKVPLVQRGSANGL
# MIN6 prolif-1 – inducers of MIN6 beta-cell proliferation, primary screen, ATP luminescence, uHTS | MIN6 cells proliferation, ATPlite luminescence, 48 h; cells starved in 0.2% serum; 100% = growth in 10% serum | AID 2380, 2010 | proliferation, % at 10 µM | 330,000 tested, 0.29% active;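 active = compounds whose signal lies at least 3.5 SD above the mean of all wells on their plate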;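 also: 0% = DMSO-treated cells in low-serum medium and 100% = 10% serum control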
# NTR1 agonist – agonists of human NTR1, primary screen, imaging, U2OS cells, beta-arrestin-GFP, high content | activation, % at 20 µM | Neurotensin receptor type 1 (Homo sapiens), P30989 | NTR1-U2OS beta-arrestin-GFP spot imaging, agonist mode | 330,000 tested, 0.17% active;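 active = activation at or above 40% of the spot to cytoplasm intensity ratio, with at least 20 cells analyzed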;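 also: 0% = DMSO without peptide and 100% = 100 nM NTR1 peptide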
# Platelet DG rel – inhibitors of platelet dense granule secretion, primary screen, cell-based, MLPCN, human platelets; human platelet-rich plasma, SFLLRN dense granule ATP release, luminescence; inhibition, %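 (compounds screened at 7.5 µM in platelet-rich plasma)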; 300,000 tested, 0.22% active; AID 1663, 2009;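 active = mean replicate score, as percent of positive control, at or above 50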
# MIN6 prolif-2 – inducers of beta-cell proliferation in MIN6, confirmation, MIN6 cells, mouse. shares compounds with MIN6 prolif-1. ATPlite luminescence, 48 h; cells kept in 0.2% serum; scaled between 0.2% and 10% serum. proliferation increase, % at 50 µM. 920 tested, under 10 active. AID 463095, 2010;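 active = proliferation increase above 40% at any of the four tested concentrations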
# The depositor's hits bear a star; . = no result given.
SMILES,GRK2 aptamer HTS,MIN6 prolif-1,NTR1 agonist,Platelet DG rel,MIN6 prolif-2
Cc1[nH]c2ccccc2c1C(=O)NS(=O)(=O)Nc1ccc(F)cc1,0,8.8*,-2,0,-4
COc1ccccc1Nc1nc2ccc(C)cc2n2cnnc12,2,2,27,0,.
Cc1ccc(C)c(NC(=O)CN(C)C(=O)c2ccc3[nH]c4c(c3c2)CC(C)CC4)c1 (configuration not stated),1,-6,8,-17,.
CCCn1c(SCC(=O)c2c(C)[nH]c(C)c2C(=O)OCC)nc2ccccc21,0,6.8*,0,25,-4
O=C1CSC(c2ccccc2)N1CCc1ccccc1 (configuration not stated),4,7.5*,0,2,0
Cc1cc(C(=O)Nc2nc3c(s2)CCCC3)cs1,0,-4,2,4,.
C/C(=N\NC(=O)CN1CCN(Cc2ccccc2)CC1)c1cccs1,1,1,1,-6,.
O=C(COC(=O)c1ccccc1O)NC12CC3CC(CC(C3)C1)C2,0,-1,-1,.,.
CCN(C(=O)CN1C(=S)NC(C)(C)CC1C)c1ccc(C)c(C)c1 (configuration not stated),0,9.3*,2,7,-2
C=CCNc1nc(-c2ccccc2)c(C(=O)OCC)cc1C#N,0,5.3*,0,11,-6
CCCCOCCCn1c(-c2ccco2)nc2nc3ccccc3nc21,4,7.8*,1,1,-6
CNC(=S)N/N=C/c1ccc(OCC(=O)Nc2c(C)cc(C)cc2C)c(OC)c1,3,0.0*,1,10,-1
COC(=O)c1ccc(N2CCN(C)CC2)c(NC(=O)COc2ccc(C)cc2)c1,1,11*,1,-27,-4
Cc1cc(NC(=O)CCC(=O)N(Cc2ccco2)C(C)(C)C(=O)NC2CCCCC2)no1,0,0,1,-8,.
COc1ccc([N+](=O)[O-])cc1N1C(=O)c2cccnc2C1=O,0,-6,1,14,.
S=c1[nH]nc(-c2ccc3ccccc3n2)n1Cc1ccccc1,7,8.6*,15,-1,2
NCCCC[C@@H]1NC(=O)[C@H](CCC(=O)O)NC(=O)c2cc([N+](=O)[O-])cc(I)c2SC[C@@H](C(=O)NCC(N)=O)NC1=O,1,0,-5,5,.
OC(c1ccc(Cl)cc1)c1nccc2ccccc12 (configuration not stated),0,5.5*,0,5,-6
CC(C)(C)NC(=O)C12CC3CC(CC(Cl)(C3)C1)C2,0,8.0*,0,-2,-2
O=C(c1nc2ccccn2c1CNCC1OCCc2ccccc21)N1CCOCC1 (configuration not stated),3,0,0,3,.
Cc1occc1-c1nnc(SCC(=O)N2CCCC(C)C2)o1 (configuration not stated),1,-4,-1,.,.
CCOC(=O)c1c(S(=O)(=O)NCC(=O)Nc2ccccc2OC)c(C)n(C)c1C,0,13*,-1,-1,2
CCCCn1c(SCC(N)=O)nc2sc3c(c2c1=O)CCC3,4,0,0,4,.
CC(NC(=O)CN1C(=O)NC2(CCCCCCC2)C1=O)c1ccccc1 (configuration not stated),0,9.5*,0,.,0
O=c1c2c3c(sc2nc(NCCO)n1Cc1ccco1)CCCCC3,4,-3,4,-4,.
SMILES,GRK2 aptamer HTS,MIN6 prolif-1,NTR1 agonist,Platelet DG rel,MIN6 prolif-2
CON(c1nc(Cl)nc(N(C)C)n1)S(=O)(=O)c1ccc(C)cc1,2,-2,4,0,.
O=C(NCCc1ccccn1)c1nc(Cn2ccc([N+](=O)[O-])n2)no1,1,-2,1,-1,.
Cc1nc(N)c(C#N)c(-c2ccccc2)c1C,0,5.9*,0,2,3
Cc1ccc(NS(=O)(=O)c2c(C(=O)N3CCOCC3)c(C)n(C)c2C)cc1,1,3,-1,-7,.
CC1CN(c2nc(N(C)c3ccccc3)nc(N)c2[N+](=O)[O-])CC(C)O1 (configuration not stated),0,8.7*,4,3,-3
O=C(c1cn(Cc2ccccc2)nc1-c1ccccc1)N1CCN(c2ccccn2)CC1,0,-3,1,.,.
COc1ccc(N(C(=O)CNC(=O)c2cccs2)C(C(=O)NC2CCCC2)c2ccncc2)cc1 (configuration not stated),1,7.3*,-1,4,0
CN(C)C(CNC(=O)c1ccc(NS(=O)(=O)c2ccc3[nH]c(=O)[nH]c3c2)cc1)c1ccccc1 (configuration not stated),0,-2,0,-21,.
CCOC(=O)c1c(S(=O)(=O)NCC(=O)Nc2ccc(OC)cc2)c(C)n(C)c1C,0,13*,0,8,-2
CCN(CC)S(=O)(=O)c1cc(OC)c(Cl)cc1OC,0,7.8*,1,-6,-1
NC(=O)NCCC1=CCCCC1,0,3,0,0,.
Nc1ccc(S(=O)(=O)N2CCCc3ccccc32)cc1,3,14*,-1,-4,-2
O=C(c1ccco1)N1CCN(C(=O)C23CC4CC(CC(C4)C2)C3)CC1,3,-3,0,3,.
Cc1c(C)c2ccc(OCC(=O)Nc3nccs3)cc2oc1=O,0,-6,1,10,.
Cc1ccc(NC(=O)CN2C(=S)NC(C)(C)CC2C)cc1Cl (configuration not stated),0,-1,4,.,.
Cc1cc(C)nc(/N=C2\NC(=O)CC(C(=O)O)N2c2ccc(F)c(Cl)c2)n1 (configuration not stated),0,-2,0,-2,.
COC(=O)c1ccc(NC(=O)c2cc(-c3ccccn3)nc3ccccc23)cc1,1,7.5*,4,0,2
Cc1oc(-c2ccc(Cl)cc2)nc1CN1CCCC(C(=O)NC2CC2)C1 (configuration not stated),0,2,1,-1,.
O=C(NCCO)C(=O)Nc1cc2c3c(c1)CCC(=O)N3CCC2,0,-3,-1,1,.
O=C(COC(=O)Cc1ccccc1F)NCCNC(=O)COC(=O)Cc1ccccc1F,4,2,0,-24,.
C#Cc1ccc([C@@H]2C=C(C(=O)N3CCN(Cc4ccc5c(c4)OCO5)CC3)O[C@H](OCCCCO)C2)cc1,.,-6,3,-2,.
C=C1CCc2c([nH]c3ccc(OCC(C)C)cc23)C1=O,1,-5,39,5,.
Cc1ccc(CNc2oc(-c3ccco3)nc2C#N)cc1,1,0.0*,-1,4,-6
COc1ccc(C(=O)NCc2ccccc2CN2CCCC2)cc1S(=O)(=O)N1CCOCC1,.,7,0,.,.
O=S(=O)(c1cnccc1N1CCN(/N=C/c2ccccc2)CC1)N1CCCCC1,3,5.6*,2,-7,0
CCc1ccc(OCC(O)CN2CCC(CN3C(=O)c4cccc5cccc(c45)C3=O)CC2)cc1 (configuration not stated),0,-3,37,-13,.
